Nrf2 activator – Nrf2 pathway activation; AREc32 ARE-luciferase reporter (MCF7-derived line), luminescence, 24 h; Potency, µM (series often up to 46.1 µM), for inactives: at the highest dose activation, usual class: activators; 0.31% of 410,000 active; further: potency means the concentration at half of the fitted maximal effect; % of control where 0% means no effect; nearly all actives have a fitted effect of over 65% in size
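Each well held 1000 AREc32 cells, which were incubated with compound for 24 hr at 37 deg C after overnight attachment, and ARE reporter activity was quantified by firefly luciferase luminescence.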
uPA generation – cell surface uPA generation inhibition; cell surface uPA generation assay, qHTS; Potency, µM (top dose mostly 38.3 µM), for inactives: at the top dose activity change, negative = inhibition, actives largely listed as inhibitors; 0.31% of 330,000 active; AID 540303; active means well fitted inhibition curve with a large enough effect; inconclusive means small, poorly fitted or top-dose-only effect; inactive means no such curve, though single readings can be large or run the other way; tested in mouse RAW 264.7 cells; further: potency means the concentration at half of the fitted maximal effect; on the % scale 0 is the no-effect control and ±100 the full control effect; nearly all actives have a fitted effect of over 55% in size
IL-2 act – activators of IL-2 | activation, % (series mostly up to about 46 µM) | IL-2 activation reporter assay, cell-based qHTS; stimulated with anti-CD3/CD4/CD28 beads; in transgenic mouse T cells | 0.065% of 360,000 active; in the data active means activation above about 50%; inconclusive means mostly about 30% to 49%; further: 0% is about no effect
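Using fluorescent plate cytometry, EGFP and DsRed are detected in transgenic mouse T cells stimulated 18 h at 37 degrees C with antibody-coated beads after 60 min compound pretreatment.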
ALOX12 inh – blocks human arachidonate 12S-lipoxygenase; purified 12hLO, xylenol orange hydroperoxide absorbance; 1.1% of 580,000 active; AID 1671190; P18054; Potency, µM (highest dose often 108 µM), without a hit: at the highest dose activity change, negative = inhibition, hits mostly inhibitors; further: potency means the concentration at half of the fitted maximal effect; on the % scale 0 is the no-effect control and ±100 the full control effect
Target sequence (P18054 whole entry, looked up): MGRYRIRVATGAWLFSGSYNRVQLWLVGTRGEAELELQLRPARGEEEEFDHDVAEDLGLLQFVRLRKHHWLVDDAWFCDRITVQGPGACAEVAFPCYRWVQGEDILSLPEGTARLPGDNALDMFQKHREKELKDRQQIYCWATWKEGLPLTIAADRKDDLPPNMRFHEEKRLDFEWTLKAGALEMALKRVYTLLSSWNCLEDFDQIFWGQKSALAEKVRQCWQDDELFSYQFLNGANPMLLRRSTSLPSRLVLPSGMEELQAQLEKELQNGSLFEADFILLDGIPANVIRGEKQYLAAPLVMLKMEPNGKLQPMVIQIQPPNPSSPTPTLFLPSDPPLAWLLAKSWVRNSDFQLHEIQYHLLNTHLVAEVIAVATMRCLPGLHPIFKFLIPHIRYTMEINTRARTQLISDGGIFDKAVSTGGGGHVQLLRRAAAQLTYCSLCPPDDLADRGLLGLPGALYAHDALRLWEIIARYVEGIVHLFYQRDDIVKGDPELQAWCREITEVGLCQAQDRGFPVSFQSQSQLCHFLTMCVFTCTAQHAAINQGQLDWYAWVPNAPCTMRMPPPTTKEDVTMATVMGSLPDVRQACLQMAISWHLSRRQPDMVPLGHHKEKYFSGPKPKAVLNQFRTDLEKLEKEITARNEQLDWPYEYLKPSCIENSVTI
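Purified human 12hLO at 150 nM in 25 mM Hepes, 0.01% Triton X-100, pH 7.0, preincubated 15 min at room temperature with compound. Reaction started with 40 uM arachidonic acid, 30 min at room temperature. Hydroperoxide measured by Fe-xylenol orange, 573/405 nm absorbance ratio.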
Integrin act MD – activates integrin-mediated alleviation for muscular dystrophy | alpha7betagal myoblasts, beta-gal FDG fluorescence, 48 h | Potency, µM (titrated, usually from 38.3 µM), for inactives: at the highest dose activation, usual class: activators | 0.064% of 350,000 active | AID 624291;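 further: potency means the concentration at half of the fitted maximal effect; 100% = response of the positive control SU9516; nearly all actives have a fitted effect of over 60% in size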
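Alpha7betagal+/- myoblasts (passage 13) were plated 16-24 hr, then exposed to compounds (1:260 dilution of DMSO stock) for 48 hours at 37C. After MPER lysis, β-galactosidase reporter activity was read as FDG fluorescence (ex 480/em 540) after 30 minutes.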
* = called active by the depositor; ? = inconclusive; · = no result given; [ ] = dose if it differs, or a comment. This is a sample that favours compounds with a hit; in the whole collection about 1.5% have one here. Unless noted, the call rests on the fitted dose curve; in most records, active means well fitted curve in the direction sought with a large enough effect; inconclusive means small, poorly fitted or top-dose-only effect, or another doubt; inactive means no such curve, though single readings can be large; an effect the other way counts as inactive or inconclusive.

SMILES	Nrf2 activator	uPA generation	IL-2 act	ALOX12 inh	Integrin act MD
CC(=O)Nc1ccc(C=NNc2ccc(S(=O)(=O)Nc3ccccc3C(=O)O)cc2[N+](=O)[O-])cc1	-2%	0%	0	?	10%
NC(=O)c1c(NC(=O)c2ccc([N+](=O)[O-])o2)sc2c1CCCC2	4µM*	10%	1	-2%	?
CCCn1c(SCC(=O)Nc2ccc(F)c(F)c2)nc(O)cc1=O	·	·	·	-23%	·
Cc1sc2nc[nH]c(=O)c2c1-c1ccc(F)cc1	2%	-4%	-1	-9%	0%
COc1ccc(C2=CC(c3ccc(F)cc3)n3nnnc3N2)cc1 (configuration not stated)	6%	-6%	-2	?	16%
Cc1ccc(C(=O)N2CCC3(CC2)NC(=O)N(c2cccc(Cl)c2)N3)c(C)c1	·	·	·	1.4µM*	·
CC(=O)Nc1ccc(CC(=O)N2CCc3c(c(-c4nncn4C)nn3C)C2)cc1	·	·	·	32%	·
CC1=C(C(=O)OCc2ccccc2)C(c2ccccc2[N+](=O)[O-])NC(=O)N1C (configuration not stated)	-1%	9%	0	16µM*	-9%
CCCCOC(=O)c1nc2ccccc2nc1Nc1cccc(OC)c1	·	·	·	6.3µM*	·
Clc1ccc(-c2cn3cc(Br)ccc3n2)cc1Cl	?	-6%	-2	-11%	19%
O=C(Nc1cccc2ccccc12)c1ccc([N+](=O)[O-])s1	?	11µM*	-2	-14%	-62%
O=C1CC(c2ccc(Cl)cc2)CC(=O)C1CS(=O)(=O)c1ccccc1 (configuration not stated)	0%	7%	3	35µM*	18%
O=C(NCc1cccnc1)c1ccc(N2CCC(NCCCn3ncc4ccccc43)CC2)cc1	·	·	·	8%	·
CSC1=N/C(=C\c2ccccc2)C(=O)N1C	11µM*	·	0	-2%	-10%
CCOc1ccc(CCNC(=O)c2cc3ccccc3oc2=O)cc1OCC	·	·	·	5%	·
COc1ccc(Br)cc1CSC(=N)N	0%[9.22 µM]	-15%	-1	?	-43%
Clc1cccc(Cc2c(-c3cccc(Cl)c3)nc3c4ccccc4ccn23)c1	11%	·	-1	-28%	·
O=C(NC1CCCCCC1)c1ccc2c(c1)CC(=O)N2Cc1ccc(F)cc1	·	·	·	-16%	·
O=C1NC(=O)/C(=C\c2ccc(O)cc2O)S1	0%	?	-3	40µM*	-12%
CCSc1nc(-c2ccco2)ccc1C#N	?	2%	2	6.3µM*	-27%
COc1ccc(Nc2ncnc3ccc(C)cc23)cc1	-1%	21%	0	263%	3.5µM*
Oc1ccc(-c2nc(=S)[nH][nH]2)cc1	0%	-1%	0	?	9%
CC(C)c1ccc(NC(=O)c2ccc(N(C)C)cc2)cc1	·	·	·	45µM*	·
CC(=O)Nc1nc2cc3c(cc2s1)OCO3	-1%	-9%	-2	-11%	2%
COc1ccc(C(=O)COC(=O)Cc2c(F)cccc2Cl)cc1Br	·	·	·	-34%	·
SMILES	Nrf2 activator	uPA generation	IL-2 act	ALOX12 inh	Integrin act MD
C/C(=N\O)c1ccc(Cl)c(Cl)c1	0%	3%	0	·	17%
CCOCCOC(=O)c1[nH]c2c(c1C)C(=O)CC(c1ccc(N(C)C)cc1)C2 (configuration not stated)	-1%	13µM*	-2	-13%	-23%
CCN1CCN(C(CC(C)C)c2nnnn2CS(=O)(=O)c2ccc(C)cc2)CC1 (configuration not stated)	-1%	4%	1	7.1µM*	-25%
OCc1ccc(O)c2ncccc12	3%	-13%	-1	?	-49%
COc1ccc(C(=O)NC(=S)Nc2ccc(CN3CCOCC3)cc2)cc1Cl	2%	0%	0	32µM*	20%
Oc1ccc(Nc2nc(-c3ccc4ccccc4c3)cs2)cc1	·	·	·	18µM*	·
N#Cc1c(N)sc2c1CCCCCC2	1%	·	-2	35µM*	20%
COc1cc(C2C=C(C(=O)O)Nc3ncnn32)ccc1OCCC(C)C (configuration not stated)	·	·	·	-16%	·
COc1cc(C2CC(=O)N3CN(c4ccc(C)cc4)CSC3=C2C#N)cc(Br)c1O (configuration not stated)	·	·	·	1.3µM*	·
Cc1ccc(-c2csc3nc[nH]c(=S)c23)cc1	3%	-3%	0	35µM*	-41%
O=c1cc(O)c2sc3nc(-c4cccs4)cc(-c4cccs4)c3c2[nH]1	·	·	·	10µM*	·
O=C(N[C@H]1CO[C@H]2[C@@H]1OC[C@H]2OCc1ccccc1)c1ccc(C(F)(F)F)cc1	·	·	·	-4%[176 µM]	·
COc1cccc(C(=O)Nc2sc3c(c2C#N)CCN(C(C)=O)C3)c1	3%	0.4µM*	-3	-30%	-55%

Screening results deposited in PubChem BioAssay by National Center for Advancing Translational Sciences (NCATS).
